PubChem BioAssay (Tox21)
Results filed as inconclusive are left out. The source made the active and inactive calls. Unless noted, calls come from the whole dose curve; as a rule, active = well fitted curve in the direction sought with a large enough effect in the repeat runs; inconclusive = weak or mixed curves; inactive = no such curve, though single readings can be large; an effect the other way counts as inactive or inconclusive.

Key:
[1] = qHTS assay to identify small molecule agonists of the vitamin D receptor (VDR) signaling pathway - cell viability counter screen (AID 743224); note: series mostly up to about 63 µM; nearly all actives have a fitted effect of over 50% in size
How it was run: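 VDR-bla cell line, quantitative HTS format; 16 h compound incubation (37C, 5% CO2); ATP-based CellTiter-Glo luminescence measured in the reporter assay wells.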

[2] = qHTS assay to identify small molecule antagonists of the vitamin D receptor (VDR) signaling pathway - cell viability counter screen (AID 743225); note: nearly all actives have a fitted effect of over 50% in size
How it was run: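 Viability counter screen run in the same wells as the beta-lactamase reporter assay: HEK 293T VDR-UAS-bla cells, 16 h compound exposure at 37C with 3 nM (final) 1-alpha,25-dihydroxyvitamin D3. CellTiter-Glo luminescence, 30 min, room temperature.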

[3] = qHTS assay to identify small molecule agonists of the NFkB signaling pathway (AID 1159509; active = well fitted curve in the direction sought with a large enough effect in the signal ratio in the repeat runs, not every such curve was filed as active; the % refers to the signal ratio; note: series mostly up to about 61 µM)
How it was run: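 NFkB-bla ME-180 cells with a beta-lactamase reporter under an NF-kB response element were plated overnight, treated with compounds in DMSO for 5 hr at 37 C, then loaded with FRET substrate for 1.5 hr at room temperature.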

[4] = qHTS assay to identify small molecule agonists of the NFkB signaling pathway - cell viability counter screen (AID 1159515; calls by dose curve; note: series mostly up to about 61 µM; nearly all actives have a fitted effect of over 55% in size)
How it was run: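 Viability in NFkB-bla ME-180 cells was measured by CellTiter-Glo luminescence, 30 min room temperature, in wells already treated 5 hr with compounds and read for reporter FRET.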

[5] = qHTS assay to identify small molecule agonists of the endoplasmic reticulum stress response signaling pathway (AID 1159516; active = well fitted activation curve with a large enough effect in the signal ratio in the repeat runs, not every such curve was filed as active; the % refers to the signal ratio)
How it was run: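 ER stress element reporter (bla) in HeLa. 1,500 cells/well, overnight attachment; 5 hr compound; 2 hr RT substrate; dual-emission fluorescence.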

[6] = qHTS assay to identify small molecule agonists of the endoplasmic reticulum stress response signaling pathway - cell viability counter screen (AID 1159517; calls by dose curve;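 note: HeLa cells carrying an ER stress response element beta-lactamase reporter; series mostly up to about 61 µM; nearly all actives have a fitted effect of over 50% in size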)
How it was run: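 Counter-screen wells were identical to the reporter wells. Cells were plated at 1,500 per well and dosed for 5 hr, then read for luminescence 30 min after CellTiter-Glo addition.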

[7] = qHTS assay to identify small molecule antagonists of the retinoid-related orphan receptor gamma (ROR-gamma) signaling pathway - cell viability counter screen (AID 1159520); note: nearly all actives have a fitted effect of over 50% in size
How it was run: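 Tet-on ROR gamma CHO cells were given compounds for 2 hr, then doxycycline hyclate at 1 uM final, and incubated 16 hr at 37 C. Viability was measured as ATP content by CellTiter-Glo luminescence.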

[8] = qHTS assay to identify small molecule agonists of the AP-1 signaling pathway - cell viability counter screen (AID 1159525; calls by dose curve; note: nearly all actives have a fitted effect of over 55% in size)
How it was run: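 AP-1-bla ME-180 cells in Opti-MEM with 0.5% dialyzed FBS, compound exposure 5 h at 37 C in 15-point titration. Viability read in the same wells as ATP content by CellTiter-Glo luminescence, normalised to tetra-n-octylammonium bromide and DMSO controls.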

[9] = qHTS assay to identify small molecule agonists of the AP-1 signaling pathway (AID 1159526; calls by dose curve)
[10] = target: Nuclear receptor ROR-gamma (Homo sapiens) (UniProt P51449); assay: qHTS assay to identify small molecule antagonists of the retinoid-related orphan receptor gamma (ROR-gamma) signaling pathway (AID 1159521; note: nearly all actives have a fitted effect of over 50% in size; note: potency is the fitted concentration of half-maximal effect)
How it was run: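 Luminescence readout (ONE-Glo, 30 min RT) after 16 h doxycycline induction; loss of signal scored as antagonism. CHO cells with TET-inducible RORγ and RORE-LUC reporter; compounds added 2 h before 1 uM final doxycycline.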

Measured: Potency

CCO[C@H]1O[C@@H]2OC3(C)CC[C@H]4[C@H](C)CC[C@@H]([C@H]1C)[C@@]24OO3
not listed: [9] | [10]
inactive: all other assays above

Cc1c(F)c(F)c(COC(=O)C2C(/C=C(\Cl)C(F)(F)F)C2(C)C)c(F)c1F (stereo not drawn)
not listed: [10]
inactive: all other assays above

CC[C@H]1C[C@H]2[C@@H]3CCC4=CC(=O)CC[C@@H]4[C@H]3CC[C@]2(C)[C@H]1O
not listed: [9] | [10]
inactive: all other assays above

CCOP(=O)(OCC)O/C(=C/Cl)c1ccc(Cl)cc1Cl
active: [10] 68.6 µM
inactive: [3] | [4] | [5] | [6] | [8]

CCCCc1c(C)nc(NCC)nc1OS(=O)(=O)N(C)C
not listed: [8] | [10]
inactive: all other assays above

O=[Se]=O
not listed: [7] | [10]
inactive: all other assays above

C[C@@H]1CC[C@H]2[C@@H](C)C(=O)O[C@@H]3O[C@@]4(C)CC[C@@H]1[C@]32OO4
active: [10] 0.237 µM
not listed: [6]
inactive: all other assays above

CN(C)c1ccc(N(C)C)cc1
not listed: [1] | [6] | [9]
inactive: all other assays above

ClCC(Br)CBr (stereo not drawn)
not listed: [6]
inactive: all other assays above

C=CCOC(C)=O
not listed: [6]
inactive: all other assays above

CCCN(CCCl)c1c([N+](=O)[O-])cc(C(F)(F)F)cc1[N+](=O)[O-]
inactive: [2] | [3] | [4] | [5] | [6] | [10]

O=C(O)CC(Cl)C(=O)O (stereo not drawn)
not listed: [6] | [8]
inactive: all other assays above

c1ccc(C2CC2)c(OCC2=NCCN2)c1
not listed: [6]
inactive: all other assays above

BrCCCCBr
not listed: [6]
inactive: all other assays above
